# Reference: publication PMC4336329 (PLoS ONE, 2015)
# Among all 310,000 compounds or so, about 14,000 (4.5%) showed an effect of 50% or more. Effects have a minus sign here. Many of the other results were omitted from the sample, so strong results are more common in it than they were.
# Biological target: human ether-à-go-go-related gene (hERG) potassium channel (human, UniProt Q12809)
# Test: primary screen, population patch clamp on CHO cells stably expressing hERG; higher = less effect of the substance
# 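Note: peak tail current of the secondary pulse compared with the same well before compound.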
# Sequence of human ether-à-go-go-related gene (hERG) potassium channel (Q12809 whole entry, looked up): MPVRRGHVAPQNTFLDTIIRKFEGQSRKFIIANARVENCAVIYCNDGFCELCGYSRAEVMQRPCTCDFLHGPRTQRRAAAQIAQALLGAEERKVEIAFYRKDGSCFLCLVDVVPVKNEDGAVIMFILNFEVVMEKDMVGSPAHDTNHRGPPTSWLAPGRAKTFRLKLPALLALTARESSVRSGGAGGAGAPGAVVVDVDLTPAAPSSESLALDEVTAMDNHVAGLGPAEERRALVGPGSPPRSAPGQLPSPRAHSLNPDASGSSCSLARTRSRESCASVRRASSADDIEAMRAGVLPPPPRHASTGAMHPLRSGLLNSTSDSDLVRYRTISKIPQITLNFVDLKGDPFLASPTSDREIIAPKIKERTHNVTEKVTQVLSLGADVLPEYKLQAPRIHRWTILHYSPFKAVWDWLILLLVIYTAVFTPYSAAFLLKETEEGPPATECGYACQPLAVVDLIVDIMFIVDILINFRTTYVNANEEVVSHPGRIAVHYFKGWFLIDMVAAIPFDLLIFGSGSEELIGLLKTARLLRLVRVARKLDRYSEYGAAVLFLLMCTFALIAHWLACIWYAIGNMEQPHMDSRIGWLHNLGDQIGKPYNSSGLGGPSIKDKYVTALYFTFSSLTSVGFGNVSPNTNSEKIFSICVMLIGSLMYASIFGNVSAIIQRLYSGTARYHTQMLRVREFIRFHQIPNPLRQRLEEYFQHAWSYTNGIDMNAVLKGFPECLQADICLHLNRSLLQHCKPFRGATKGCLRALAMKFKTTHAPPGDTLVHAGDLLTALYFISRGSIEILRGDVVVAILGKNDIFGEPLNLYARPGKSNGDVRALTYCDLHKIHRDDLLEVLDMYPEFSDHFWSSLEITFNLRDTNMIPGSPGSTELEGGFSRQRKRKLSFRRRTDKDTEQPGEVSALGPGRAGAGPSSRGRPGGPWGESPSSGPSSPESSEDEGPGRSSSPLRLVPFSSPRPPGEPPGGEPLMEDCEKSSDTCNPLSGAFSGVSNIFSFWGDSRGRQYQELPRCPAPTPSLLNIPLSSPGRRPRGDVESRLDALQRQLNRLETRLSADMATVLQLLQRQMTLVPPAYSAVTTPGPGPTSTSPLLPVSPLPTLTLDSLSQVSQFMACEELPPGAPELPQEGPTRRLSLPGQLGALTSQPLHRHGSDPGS
row,SMILES,"hERG current change (%, negative = inhibition) at 10uM [%]"
1,CC(OC(=O)c1cccc([N+](=O)[O-])c1)C(=O)NCc1ccc2c(c1)OCO2 (stereo not shown),-11.4
2,Cc1cccc(NC(=O)C2C(c3ccccc3)C2(Cl)Cl)c1 (stereo not shown),-5.35
3,N#CCCn1cc(C=C2C(=O)NC(=O)NC2=O)c(-c2ccccc2)n1,25.2
4,O=C1Nc2ccccc2S/C1=C/Nc1cccc(Cl)c1,-3.01
5,Cc1ccc(S(=O)(=O)/C(C#N)=C/c2c(N3CC(C)OC(C)C3)nc3c(C)cccn3c2=O)cc1 (stereo not shown),-28.1
6,Cl.NC(=NCc1ccccc1)c1cccc([N+](=O)[O-])c1,-20
7,Cc1ccc2[nH]c3c(N4CCN(Cc5ccccc5)CC4)ncnc3c2c1,-72.3
8,CCN1CCN(c2cc(C)c3cc(NC(=S)N4CCCCC4)ccc3n2)CC1,-50.1
9,O=C(CCSc1ccccc1)N1CCCC1,10.9
10,O=C(Nc1ccc(C(=O)O)cc1)/C(=C\c1ccc2c(c1)OCO2)NC(=O)c1ccccc1,22
11,Cc1ccc(NC(=O)C2CCN(C(=O)[C@@H]3Cc4ccccc4CN3)CC2)cc1,-67.3
12,COc1ccc(C(C)n2c(C)c3c(C)nnc(C)c3c2C)cc1 (stereo not shown),-57.9
13,O=C(N/N=C/c1cccnc1)c1ccc2c(c1)OCCO2,8.1
14,O=S1(=O)c2ccccc2N=NN1Cc1ccc(Cl)cc1,16.1
15,CC(=O)NC1CC2CCCC(C1)N2CC(=O)N1CCCc2ccccc21 (stereo not shown),-7.15
16,CCSc1nnc(Cn2c(=O)sc3ccccc32)n1-c1ccccc1C,-2.71
17,O=C(c1cc2nc(-c3ccccc3)cc(-c3ccccc3)n2n1)N1CCCC1,9.99
18,Cc1ccc(S(=O)(=O)Nc2cccc(C(=O)NCC(C)(C)N3CCOCC3)c2)cc1F,-50.3
19,COc1ccc(CCn2c(=N)c(S(=O)(=O)c3ccc(C)cc3)cc3c(=O)n4ccccc4nc32)cc1,15.1
20,Cc1sc2ncnc(N3CCC(C(=O)Nc4ccc(Cl)cc4Cl)CC3)c2c1C,-7.65
21,CCOC(=O)c1[nH]c2ccccc2c1N=CN(CC)CC,-60.8
22,O=C(/C=C/c1ccc([N+](=O)[O-])cc1)N1CCN(Cc2ccccc2)CC1,-66.8

row,SMILES,"hERG current change (%, negative = inhibition) at 10uM [%]"
1,CCOC(=O)N1CCN(C(=O)CSc2nnc(COc3ccccc3)o2)CC1,-11
2,Fc1ccc(-n2cc(CNCCc3cccnc3)c(-c3ccccc3Cl)n2)cc1,-51.9
3,N#Cc1ccc(OCC(=O)Nc2ccc3[nH]c(=O)[nH]c3c2)cc1,-4.57
4,CN(NC(=O)C(C)(C)C)c1nc(-c2ccccc2)nnc1C(F)(F)F,-4.05
5,COc1ccc(N2CCN(C(=O)CN=C3NS(=O)(=O)C(c4ccc(C)cc4)=C3C)CC2)cc1,-5.05
6,O=C(O)c1ccc(N/N=C/c2ccc(OC(=O)c3ccccc3Cl)cc2)cc1,-56
7,COc1ccc(C(=O)OCC[N+]2(C)CCOCC2)cc1.[I-],13.6
8,O=C(Nc1cc2ccccc2oc1=O)c1ccccc1,22.7
9,Cc1cc(/C=C2\C(=O)NC(=O)N(Cc3ccco3)C2=O)c(C)n1-c1ccc(C(=O)O)cc1,12.2
10,COc1cc(SC)ccc1C(=O)N(CC(=O)Nc1ccccc1Br)Cc1ccco1,-10.4
11,CN(C)CCCNc1ncnc2c1c(-c1ccccc1)cn2-c1ccccc1,-64.4
12,Cc1cccc(-c2sc(Nc3ccccc3)n[n+]2-c2ccc(F)cc2)c1.[Cl-],21.7
13,CCOC(=O)N1CCN(CC(O)COC(CC)c2ccccc2)CC1.Cl (stereo not shown),-19.6
14,C=CCOC(=O)c1ccc(-n2cncn2)nc1,-4.47
15,CCOC(=O)C1=C(C)NC(=O)CC1c1ccccc1 (stereo not shown),-0.777
16,Cc1noc(C)c1C(=O)N1CCN(C(=O)c2sc3cc(Cl)ccc3c2Cl)CC1,-47.4
17,Cc1ccc(-n2c(-c3ccccc3)n[nH]c2=S)cc1,15.6
18,CCOc1ccc(-c2cc(C)[n+](CCN3CCOCC3)c(-c3ccc(OCC)cc3)c2)cc1.[O-][Cl+3]([O-])([O-])[O-],-41.4
19,COc1ccc(NC(=O)COC(=O)c2n[nH]c3ccccc23)c(OC)c1,-4.2
20,O=C(NCc1ccco1)C1CCN(S(=O)(=O)Cc2ccccc2)CC1,-5.29
21,O=C(O)CCC(=O)Nc1cc(C(F)(F)F)cc(C(F)(F)F)c1,15.1
22,CN(C)c1nc2n(c(=O)n1)CCO2,20.3

row,SMILES,"hERG current change (%, negative = inhibition) at 10uM [%]"
1,CCOC(=O)c1ccc(Nc2cc(C)nc3ncnn23)cc1,-15.1
2,O=C(Nc1ccc(-c2cccc(F)c2)cc1)C1CCCN(Cc2ccccn2)C1 (stereo not shown),-42.3
3,CC(C)N1C(=S)SC2CS(=O)(=O)C=C21 (stereo not shown),-5.07
4,Cc1cccc(CS(=O)(=O)Cc2ccc(C(=O)NCCCN3CCOCC3)o2)c1,-12.6
5,O=C(NCCCN1CCN(CCCNC(=O)c2ccc(F)cc2)CC1)c1ccc(F)cc1,-51.1
6,COc1cc2c3c(c1)/C(=C1/SC(=S)NC1=O)C(=O)N3C(C)(C)C=C2C,2.71
7,COc1ccccc1C(=O)Nc1ccc(CN2CCCCC2)cc1,-28.4
8,O=S(=O)(c1cccc(Cl)c1)N1CCC(c2nc3ccccc3[nH]2)CC1,2.21
9,N#Cc1ccsc1NC(=O)CN1CCN(Cc2ccccc2)CC1,-66.4
10,CC(=O)Nc1ccc(NC(=O)c2oc3cc(C)c(C)cc3c2C)cc1,7.5
11,CCOC(=O)/C=C/C(=O)OCc1csc(CC(=O)Nc2ccccc2C)n1,-1.99
12,CCN(CC)CCCN(Cc1cc2cc3c(cc2[nH]c1=O)OCCO3)C(=O)Nc1ccccc1,-41.7
13,CC(C)(C)n1nnnc1C(c1cccnc1)N1CCN(c2cccc(C(F)(F)F)c2)CC1.Cl (stereo not shown),-53.3
14,CNC(=O)N1c2ccccc2NC(=O)CC1C (stereo not shown),9.32
15,Cl.O=C(NCCN1CCCC1)c1cccc(Cl)c1,-51.6
16,CN(CC(O)CN)CC(O)CN1CCCCC1.Cl (stereo not shown),4.64
17,O=C(CN1C(=O)CNC1=O)Nc1cccc(C(F)(F)F)c1,8.56
18,Cc1ccccc1OCCn1c(CCNC(=O)C(C)C)nc2ccccc21,-6.24
19,CCOC(=O)C1CCN(c2c(NCCCN3CCCCC3)c(=O)c2=O)CC1,6.88
20,Cc1cc(C)cc(NC(=O)c2cnn(-c3ccccc3)c2C2CCNCC2)c1.Cl,-19.7
21,CCOC(=O)N1CCN(c2cccc(C)c2C)CC1,-2.36
22,Cc1ccc(S(=O)(=O)N2CCN(c3ccnc4cc(Cl)ccc34)CC2)cc1C,30.7

row,SMILES,"hERG current change (%, negative = inhibition) at 10uM [%]"
1,Cc1cc2c(NC(=O)Nc3ccc(C(F)(F)F)cc3)cccc2nn1,-2.37
2,CCN1CCN(C(=O)c2ccc3nc(-c4ccccc4)c(-c4ccccc4)nc3c2)CC1,-17.4
3,O=C(c1ccco1)N1CCN(c2cc(C(F)(F)F)nc3ncnn23)CC1,-16.7
4,Cn1c(=O)c2c(nc(SCCN3CCCCC3)n2Cc2ccc(Cl)cc2)n(C)c1=O,-72.3
5,Cc1nnc(NC(=O)CSc2nnc(-c3ccc(S(=O)(=O)N4CCCC4)cc3)n2C)s1,-3.39
6,CC(CC(=O)O)CC(=O)Nc1cc([N+](=O)[O-])ccc1O (stereo not shown),-2.89
7,C=CCN(c1nc(C)cc(OC)n1)S(=O)(=O)c1ccccc1,-2.09
8,COc1ccc(CC(=O)NC(C)C2COc3ccccc3O2)cc1OC (stereo not shown),-0.81
9,CCn1cc(-c2nnnn2-c2ccc(Cl)cc2)c(=O)c2ccccc21,-58.8
10,COc1ccc(Cl)cc1-n1c(C)cc(C=O)c1C,4.29
11,COc1ccccc1NCC(=O)n1nc(C)cc1C,29.8
12,Cc1cccc(N(CC(=O)NCCSCc2ccccc2)S(C)(=O)=O)c1,26.5
13,CCOc1cc(/C=N/Nc2cc(C)nc3ccc(C)cc23)ccc1O,11.1
14,Cc1ccc(N(CC(=O)Nc2c(C)cccc2C)S(C)(=O)=O)cc1,1.65
15,COc1cccc(C(=O)C2CN(C)CC2c2ccc(Cl)cc2)c1 (stereo not shown),-66.4
16,CN1C(C(=O)NCc2cccc(Br)c2)CC2Cn3c(nc4cc5ccccc5cc43)C21 (stereo not shown),-62
17,CCN(CC)S(=O)(=O)c1cc(-c2nn(C)c(=O)c3ccccc23)ccc1C,-53.5
18,COc1ccc(-c2coc3cc(OC)cc(O)c3c2=O)cc1,24.5
19,Cc1ccc(NCc2nnc(SCC(=O)NCc3ccco3)n2CC2CCCO2)cc1Cl (stereo not shown),-7.7
20,O=C(COC(=O)c1cc([N+](=O)[O-])ccc1N1CCOCC1)c1ccccc1Cl,-2.75
21,CC(=O)c1c(C)[nH]c(C(=O)CN2CCN(S(=O)(=O)c3ccccc3[N+](=O)[O-])CC2)c1C,-6.62
22,N#Cc1c(N)sc2c1CCN(CCc1ccccc1)C2,-50.5
